Test results taken from the supplement of paper PMC7866885, “A novel bicyclic 2,4-diaminopyrimidine inhibitor of Streptococcus suis dihydrofolate reductase” (PeerJ, 2021).
± gives the standard deviation.

What was measured:
Streptococcus suis HE06 = assay: percent growth relative to DMSO control; higher = less growth inhibition; settings: 10 µM; incubation time 18 h
Experimental: (§1)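 CLSI broth microdilution: 5x10^4 CFU of Streptococcus suis (strain P1/7 or HE06) incubated with 10 µM Pathogen Box compound in cation-adjusted Mueller Hinton broth, 37 °C, 5% CO2, 18 h. Growth read as OD600 and expressed as percent of the DMSO-treated control (100%); mean ± SD of three independent experiments.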

Streptococcus suis P1/7 = assay: as above; settings: 10 µM; incubation time 18 h
Experimental: as §1

| SMILES | percent growth (Streptococcus suis HE06) [%] | percent growth (Streptococcus suis P1/7) [%] |
| --- | --- | --- |
| CC(=O)NC[C@@H]1CN(c2ccc(N3CCOCC3)c(F)c2)C(=O)O1 | 3.9 ± 5.2 | 3.05 ± 1.6 |
| CCOC(=O)NC(=O)c1ccsc1NC(=O)c1nc2ccccc2s1 | 0.167 ± 0.2 | 5.08 ± 8.2 |
| O=C(Nc1cccc(Cl)c1)c1cnc(N2CCN(c3ccncc3)CC2)c(Cl)c1 | 62 ± 36 | 20.4 ± 12 |
| CCN(CC)S(=O)(=O)c1ccc(Cl)c(C(=O)Nc2ccc3nc(C)sc3c2)c1 | 83.9 ± 6.7 | 138 ± 70 |
| CC(C)C(C(=O)Nc1ccc(S(=O)(=O)N(C)C)cc1)c1ccc(Cl)cc1 (stereo not given) | 110 ± 24 | 86 ± 22 |
| NCCC(O)C(=O)N[C@@H]1C[C@H](N)[C@@H](OC2O[C@H](CN)[C@@H](O)[C@H](O)[C@H]2O)[C@H](O)C1OC1O[C@H](CO)[C@@H](O)[C@H](N)[C@H]1O (stereo not given in full) | 104 ± 4.8 | 87.5 ± 38 |
| CCc1ccccc1-n1c(C)cn2c3c(=O)n(C(C(=O)OC)C(C)C)c(=O)n(C)c3nc12 (stereo not given) | 109 ± 4.8 | 101 ± 14 |
| O=C(NCCc1ccccc1)c1cc(-c2cccnc2)cnc1NCC1CC1 | 88.2 ± 20 | 59.7 ± 23 |
| O=C(Nc1ccc(N2CCNCC2)nc1)c1oc(-c2ccccc2)nc1C(F)(F)F | 93.7 ± 20 | 63.6 ± 18 |
| Cc1cccc(NC(=O)c2cc(S(=O)(=O)N(C)c3ccc(F)cc3)ccc2Cl)n1 | 111 ± 31 | 112 ± 33 |
| Nc1nccc2ccc(Oc3ccncc3)cc12 | 97.4 ± 7 | 84.2 ± 8.7 |
| COc1ccc(S(=O)(=O)Nc2ccc(CN3CCN(C(=O)c4cccc(C#N)c4)CC3)cc2)cc1 | 103 ± 16 | 118 ± 47 |
| CC(Oc1ccccc1)C(=O)Nc1nc(-c2ccccn2)cs1 (stereo not given) | 2.67 ± 2.8 | 2.35 ± 2.4 |
| O=C(Nc1cnc2ccccc2c1)c1cccc(-n2cnnn2)c1 | 110 ± 2.4 | 106 ± 28 |
| Nc1ccc(C(=O)Nc2ccc(-c3nc4ccccc4o3)cc2)cc1 | 105 ± 4.4 | 92.6 ± 17 |
| O=C(NC1=NCCS1)c1sc2cc(F)ccc2c1Cl | 93.8 ± 5.2 | 88.6 ± 14 |
| Cc1ccc2nc(Cl)c(CNCc3cccs3)cc2c1 | 93.6 ± 9.5 | 100 ± 21 |
| COc1ccccc1C(C)NCC(=O)Nc1cc(C(F)(F)F)ccc1Cl (stereo not given) | 86.8 ± 5.4 | 112 ± 23 |
| Cc1cc(Cl)c(S(=O)(=O)N2CCCC2)cc1OCC(=O)NC1CCCCC1 | 87.7 ± 22 | 63.6 ± 18 |
| CN1CCC(NCc2cccc(-c3ccc(S(=O)(=O)NCc4ccccc4)cc3)c2)CC1 | 94.9 ± 28 | 70.3 ± 11 |

| SMILES | percent growth (Streptococcus suis HE06) [%] | percent growth (Streptococcus suis P1/7) [%] |
| --- | --- | --- |
| N=C(N)c1ccc(-c2cc(-c3ccccc3)on2)cc1 | 85.2 ± 3 | 106 ± 55 |
| CS(=O)(=O)c1ccccc1C(=O)N(Cc1ccccc1)c1ccccc1 | 115 ± 7.9 | 107 ± 33 |
| Cc1cc(Nc2ccncc2)n2nc(C)c(-c3ccccc3Cl)c2n1 | 73.9 ± 22 | 105 ± 37 |
| COc1cc(-c2cc(-c3ccc(S(C)(=O)=O)cc3)cnc2N)ccc1O | 106 ± 34 | 70.7 ± 22 |
| CC(Oc1cccc(Cl)c1)C(=O)Nc1ccc2oc(-c3ccncc3)nc2c1 (stereo not given) | 75.2 ± 17 | 77.5 ± 2.9 |
| COc1ccc(-c2cnc3ccc(N4CCCC4)nn23)cc1OC | 48.8 ± 40 | 77.7 ± 7.5 |
| COc1ccc(C2=NN(C3CCCCCC3)C(=O)C2(C)C)cc1OCCCCOc1ccc(-c2nn[nH]n2)cc1 | 2.58 ± 3.1 | 16.3 ± 27 |
| Cc1ccc(S(=O)(=O)Nc2ccc(CN3CCN(C(=O)c4cccc(C#N)c4)CC3)cc2)cc1 | 104 ± 9.6 | 114 ± 40 |
| Nc1nc2ccc(-c3cncc(Oc4ccc(F)cc4)c3)cc2[nH]1 | 91.8 ± 11 | 111 ± 67 |
| COc1ccc(-c2cc(NC(=O)c3ccc(F)cc3Cl)ccc2OC)cc1 | 89.4 ± 3.4 | 96 ± 31 |
| COc1ccc(N(CCc2cccc(C)n2)C(=O)C2CCCCC2)cc1 | 115 ± 37 | 105 ± 28 |
| O=C(NC1CCN(c2ccnc3ccccc23)C1)c1cccc(C(F)(F)F)c1 (stereo not given) | 106 ± 30 | 81.5 ± 25 |
| COc1ccc2nccc(NC(=O)C3CCN(CCc4ccc(Cl)cc4)CC3)c2n1 | 74.3 ± 59 | 28.6 ± 47 |
| Clc1ccc(Cl)c(CO[C@H]2CCCC[C@@H]2n2ccnc2)c1 | 26.2 ± 40 | 20.8 ± 36 |
| Nc1ccc2ncnc(Nc3ccc(OCc4cccc(F)c4)c(Cl)c3)c2c1 | 111 ± 9.4 | 81.2 ± 18 |
| COc1ccc(-c2nnc3ccc(-c4cccc(C(C)C)c4)cn23)cc1OC | 97.1 ± 15 | 68 ± 20 |
| c1ccc(Oc2ccc(-c3cncc(-c4ccc5[nH]ccc5c4)n3)cc2)cc1 | 109 ± 24 | 83.7 ± 20 |
| Cc1nnc(NCc2cccc(Cl)c2)c2ccccc12 | 80.1 ± 8.7 | 85.4 ± 29 |
| O=C(NCCc1ccn(-c2ccccc2)n1)C1CCCCC1 | 97.3 ± 2.1 | 95 ± 23 |
| O=C(Nc1c(O)cccc1-c1nc2c(C(=O)O)cccc2o1)c1cc(-c2ccccc2)on1 | 61.5 ± 26 | 11.1 ± 6.9 |
